From PubChem BioAssay AID686922 (National Center for Advancing Translational Sciences (NCATS), 2013)
Values joined by “and” are separate entries in the source; they are usually repeats but may differ in a detail not shown here. Identical values can stand only once. Records with an inconclusive call do not appear. Active and inactive are the calls of the source. Calls come from the whole dose curve; as a rule, active = well fitted inhibition curve with a large enough effect; inconclusive = small, poorly fitted or top-dose-only effect; inactive = no such curve, though single readings can be large or run the other way.

Test: qHTS screen for inhibitors of ELG1-dependent DNA repair in human embryonic kidney (HEK293T) cells expressing luciferase-tagged ELG1: MMS Viability Assay for probe SAR
Conditions: HEK293T ELG1-luc + MMS viability, CellTiter-Glo, 16 h; series mostly up to 46.1 µM; activity change, negative = lower viability: at the top concentration
Source text: Cancer cells divide rapidly compared to normal cells in the body. During cell division, cancer cells need to duplicate their genome by DNA replication. The failure of genome duplication leads to cancer cells' death. Therefore, inhibitors of DNA replication could specifically kill cancer cells. Based on this concept, many chemotherapeutic agents were developed and have been used to treat cancer patients. However, there are a limited number of agents available in the clinical setting, and some of those that do exist have low efficacy and severe side effects. Therefore, if we can find the compounds that effectively block DNA replication either by directly damaging DNA or by inhibiting other cellular mechanisms, the options for cancer treatment will be broadened. With this in mind, we developed a quantitative high-throughput ELG1-luciferase reporter gene assay. Small molecules that specifically block ELG1 function in response to DNA damage can be identified by monitoring the suppression of luciferase activity. Since ELG1 defines a pathway for repairing DNA damage, agents blocking ELG1 function can be used to sensitize cancer cells to chemotherapeutic agents whose mechanism of action involves the induction of DNA damage. Cytotoxicity of the active compounds in the ELG1 qHTS assay with MMS stimulation (AID 493125) was assessed using the CellTiter-Glo Luminescent Cell Viability Assay kit (Promega, USA). CellTiter-Glo measures the intracellular ATP present in metabolically active cells using Ultra-Glo as the luciferase to detect ATP levels. In brief, the luciferase in the buffer catalyzes the oxidation of luciferin to oxyluciferin and light which is dependent on ATP. […] DMSO and wells with media alone were used as positive and negative controls, respectively. Inactivity to this assay is the desirable outcome. NIH Molecular Libraries Probe Production Network [MLPCN] NIH Chemical Genomics Center [NCGC] MLPCN Grant: R03 MH092164 Assay Provider: Kyungjae Myung, NHGRI, NIH
ELG1-luc HEK293T cells will be seeded in 1536-well plates at a density of 2,000 cells/well. Approximately 5 hours after plating, compounds will be added to the plate by pin tool transfer and MMS will be added by FRD dispenser (final concentration of MMS = 10 µM). 16 hours following the addition of the compounds, cell viability will be measured using CellTiter Glo.

SMILES	activity change, negative = lower viability	Potency
COc1nccc(-c2nc(Nc3ccc(F)c(F)c3)c3ccccc3n2)c1Cl	-4.2% (inactive)	
Fc1ccc(Nc2cc(-c3ccccc3)nc(-c3ccncc3)n2)cc1F	-28.5% (inactive)	
COc1ccc(-c2nc(Nc3ccc(F)c(F)c3)c3ccccc3n2)cc1	-27.9% (inactive)	
COc1ccc(-n2c(C)c(C(C)=O)c3ccccc32)cc1		inactive
COc1cc(-c2nc(Nc3ccc(F)c(F)c3)c3ccccc3n2)c(F)cn1		23.5 µM (active)
Fc1cc(Nc2nc(-c3ccncc3)nc3ccccc23)ccc1-c1ccncc1	2.69% (inactive)	
Fc1cc(Nc2nc(-c3ccncc3)nc3ccccc23)ccc1-c1ccc2[nH]ncc2c1	-12.3% (inactive)	
CSc1ccccc1-c1ccc(Nc2nc(-c3ccncc3)nc3ccccc23)cc1F	-35.6% (inactive)	
O=c1cc(-c2nc(Nc3ccc(F)c(F)c3)c3ccccc3n2)cc[nH]1	9.88% (inactive)	
Fc1ccc(-c2nc(-c3ccncc3)nc3ccccc23)cc1F	-13.7% (inactive)	
Fc1ccc(Nc2nc(-c3ccncc3)nc3ccccc23)cc1F	-6.97% (inactive)	
O=[N+]([O-])c1ccc(-c2nc(Nc3ccc(F)c(F)c3)c3ccccc3n2)cc1	-10.1% (inactive)	
Cc1cc(-c2nc(Nc3ccc(F)c(F)c3)c3ccccc3n2)ccn1	5.15% (inactive)	
Fc1ccc(-c2ccc(Nc3nc(-c4ccncc4)nc4ccccc34)cc2F)c(Cl)c1		18.7 µM (active)
Cc1cc(-c2nc(Nc3ccc(F)c(F)c3)c3ccccc3n2)cc(C)n1	-8.79% (inactive)	
Fc1ccc(Nc2nc(-c3ccncc3Cl)nc3ccccc23)cc1F	-3.34% (inactive)	
COc1cc(Nc2nc(-c3ccncc3)nc3ccccc23)ccc1NS(C)(=O)=O	-4.62% (inactive)	
Fc1cccc(-c2ccc(Nc3nc(-c4ccncc4)nc4ccccc34)cc2F)c1	-21.1% (inactive)	
COc1cc(Nc2nc(-c3ccncc3)nc3ccccc23)ccc1N1CCN(C)CC1	4.02% (inactive)	
COc1cnccc1-c1nc(Nc2ccc(F)c(F)c2)c2ccccc2n1		16.6 µM (active)

SMILES	activity change, negative = lower viability	Potency
Fc1ccc(Nc2nc(-c3ccnc(C(F)(F)F)c3)nc3ccccc23)cc1F		20.9 µM (active)
Oc1ccc(Nc2nc(-c3ccncc3)nc3ccccc23)cc1F	-27.3% (inactive)	
Fc1cc(Nc2nc(-c3ccncc3)nc3ccccc23)ccc1-c1cc(F)c(F)c(F)c1	4.68% (inactive)	
Fc1cccc(Nc2nc(-c3ccncc3)nc3ccccc23)c1	-25.8% (inactive)	
Fc1cc(Nc2nc(-c3ccncc3)nc3ccccc23)ccc1-c1cccnc1	1.55% (inactive)	
Cc1nc2ccc(Nc3nc(-c4ccncc4)nc4ccccc34)cc2s1	-3.61% (inactive)	
Fc1cc(Nc2nc(-c3ccncc3)nc3ccccc23)ccc1C(F)(F)F		7.43 µM (active) and 16.6 µM (active)
Fc1cc(Nc2nc(-c3ccncc3)nc3ccccc23)ccc1-c1cccc(C(F)(F)F)c1		20.9 µM (active)
Fc1cc(Nc2nc(-c3ccncc3)nc3ccccc23)ccc1-c1cccc(OC(F)F)c1	-22.4% (inactive)	
Fc1cc(Nc2nc(-c3ccncc3)nc3ccccc23)ccc1-c1ccc(F)c(F)c1F	3.54% (inactive)	
Fc1ccc(-c2ccc(Nc3nc(-c4ccncc4)nc4ccccc34)cc2F)c(F)c1		7.43 µM (active)
COc1ccc(-n2c(C)c(C(C)=O)c3cc(O)ccc32)cc1	12.3% (inactive)	
Nc1cc(-c2nc(Nc3ccc(F)c(F)c3)c3ccccc3n2)ccn1	11.4% (inactive)	
COc1ccc(-c2ccc(Nc3nc(-c4ccncc4)nc4ccccc34)cc2F)cc1F	-27.8% (inactive)	
CN1CCN(c2ccc(Nc3nc(-c4ccncc4)nc4ccccc34)cc2F)CC1	-7.11% (inactive)	
Fc1cc(Nc2nc(-c3ccncc3)nc3ccccc23)ccc1-n1cncn1		inactive
Fc1cc(Nc2nc(-c3ccncc3)nc3ccccc23)ccc1-c1cn[nH]c1	-4.27% (inactive)	
COc1cc(Nc2nc(-c3ccncc3)nc3ccccc23)ccc1F		23.5 µM (active) and 20.9 µM (active)
Fc1ccc(Nc2nc(-c3ccnc(N4CCCCC4)c3)nc3ccccc23)cc1F	3.34% (inactive)	
Fc1cc(Nc2nc(-c3ccncc3)nc3ccccc23)ccc1-c1cccc(OC(F)(F)F)c1		18.7 µM (active)
